Key:
Assay in all cases: universal protein binding microarray (PBM); transcription factors of Arabidopsis thaliana; high values mean tight binding
GST-ANAC092(1-176) = biological target: T1, GST-ANAC092(1-176) (Arabidopsis thaliana, UniProt Q9FKA0 1-176); conditions: protein: recombinant; tags: GST; chain copies: 2; dsDNA, one strand shown
T1 sequence: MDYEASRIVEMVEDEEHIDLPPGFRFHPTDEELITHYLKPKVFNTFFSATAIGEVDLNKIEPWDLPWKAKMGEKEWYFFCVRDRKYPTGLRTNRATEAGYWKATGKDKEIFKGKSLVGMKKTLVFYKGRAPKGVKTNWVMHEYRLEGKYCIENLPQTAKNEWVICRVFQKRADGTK
Procedure, shortened: (§1)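 Protein amounts were determined by A280 or anti-GST western blot after glutathione–Sepharose 4B purification of GST-tagged proteins induced in cells, with zinc acetate included for zinc-finger proteins. Duplicate runs at 200 to 500 nM final were done on custom all-10-mer Agilent 4 × 180K arrays made double-stranded by primer extension. The normalised enrichment score (E-score) over gapped and ungapped 8-mers is the measure of binding.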

GST-NTL6(1-168) = GST-NTL6(1-168) (Arabidopsis thaliana, UniProt Q9SCK6 1-168); conditions: protein: recombinant; tags: GST; chain copies: 2; dsDNA, one strand shown
Procedure, shortened: as §1

GST-ANAC019 NAC domain = biological target: T2, GST-ANAC019 NAC domain (Arabidopsis thaliana, UniProt Q9C932 14-162); conditions: protein: recombinant; tags: GST; chain copies: 2; dsDNA, one strand shown
T2 sequence: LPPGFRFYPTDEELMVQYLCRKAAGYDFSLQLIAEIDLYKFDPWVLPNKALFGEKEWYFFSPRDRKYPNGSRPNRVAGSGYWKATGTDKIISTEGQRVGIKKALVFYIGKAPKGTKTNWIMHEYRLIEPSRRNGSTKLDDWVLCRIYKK
Procedure, shortened: as §1

GST-ATAF1 NAC domain = biological target: T3, GST-ATAF1 NAC domain (Arabidopsis thaliana, UniProt Q39013 7-158); conditions: protein: recombinant; tags: GST; chain copies: 2; dsDNA, one strand shown
T3 sequence: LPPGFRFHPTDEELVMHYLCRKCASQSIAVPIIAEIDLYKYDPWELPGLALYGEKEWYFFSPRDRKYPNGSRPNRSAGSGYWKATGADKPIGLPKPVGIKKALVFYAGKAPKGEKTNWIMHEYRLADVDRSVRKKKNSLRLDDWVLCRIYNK
Procedure, shortened: as §1

[1] = biological target: T4, GST-ANAC092(1-285) full length (Arabidopsis thaliana, UniProt Q9FKA0 1-285); conditions: protein: recombinant; tags: GST; chain copies: 2; dsDNA, one strand shown
T4 sequence: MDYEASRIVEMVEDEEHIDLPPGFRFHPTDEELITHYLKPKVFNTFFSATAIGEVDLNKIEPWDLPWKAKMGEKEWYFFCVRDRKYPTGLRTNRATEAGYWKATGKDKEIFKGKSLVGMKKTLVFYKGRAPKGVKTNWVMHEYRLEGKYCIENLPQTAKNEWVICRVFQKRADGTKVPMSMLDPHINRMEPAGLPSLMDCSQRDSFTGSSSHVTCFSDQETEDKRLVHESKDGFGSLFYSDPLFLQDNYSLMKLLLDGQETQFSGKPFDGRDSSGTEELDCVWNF
Procedure, shortened: as §1

GST-NST2(1-184) = biological target: T5, GST-NST2(1-184) (Arabidopsis thaliana, UniProt Q9M274 1-184); conditions: protein: recombinant; tags: GST; chain copies: 2; dsDNA, one strand shown
T5 sequence: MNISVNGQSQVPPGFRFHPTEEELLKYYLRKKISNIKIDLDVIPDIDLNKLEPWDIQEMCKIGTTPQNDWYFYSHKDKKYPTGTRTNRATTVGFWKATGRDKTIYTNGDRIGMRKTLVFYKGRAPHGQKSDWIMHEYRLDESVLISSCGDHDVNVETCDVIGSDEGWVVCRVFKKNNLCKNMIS
Procedure, shortened: as §1

GST-NTL8 NAC domain = biological target: T6, GST-NTL8 NAC domain (Arabidopsis thaliana, UniProt Q9XIN7 14-156); conditions: protein: recombinant; tags: GST; chain copies: 2; dsDNA, one strand shown
T6 sequence: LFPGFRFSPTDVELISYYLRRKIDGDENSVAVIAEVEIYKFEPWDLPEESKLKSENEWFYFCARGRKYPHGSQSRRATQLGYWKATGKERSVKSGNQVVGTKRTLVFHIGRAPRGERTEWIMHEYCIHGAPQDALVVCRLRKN
Procedure, shortened: as §1

GST-SND1(1-203) = biological target: T7, GST-SND1(1-203) (Arabidopsis thaliana, UniProt Q9LPI7 1-203); conditions: protein: recombinant; tags: GST; chain copies: 2; dsDNA, one strand shown
T7 sequence: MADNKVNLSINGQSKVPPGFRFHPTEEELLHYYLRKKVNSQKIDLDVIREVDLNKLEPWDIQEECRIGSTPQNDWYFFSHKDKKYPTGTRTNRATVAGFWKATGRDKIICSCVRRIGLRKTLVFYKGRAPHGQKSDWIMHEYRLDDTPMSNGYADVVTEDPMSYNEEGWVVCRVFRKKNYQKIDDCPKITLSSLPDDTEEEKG
Procedure, shortened: as §1

GST-VND7 NAC domain = biological target: T8, GST-VND7 NAC domain (Arabidopsis thaliana, UniProt Q9C8W9 9-158); conditions: protein: recombinant; tags: GST; chain copies: 2; dsDNA, one strand shown
T8 sequence: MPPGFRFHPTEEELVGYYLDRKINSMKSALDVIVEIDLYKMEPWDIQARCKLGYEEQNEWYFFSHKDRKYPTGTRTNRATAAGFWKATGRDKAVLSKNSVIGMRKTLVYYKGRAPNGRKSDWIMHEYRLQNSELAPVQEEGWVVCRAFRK
Procedure, shortened: as §1

GST-WRKY1(266-371) = GST-WRKY1(266-371) (Arabidopsis thaliana, UniProt Q9SI37 266-371); conditions: protein: recombinant; tags: GST; dsDNA, one strand shown
Procedure, shortened: as §1

GST-VND3 NAC domain = biological target: T9, GST-VND3 NAC domain (Arabidopsis thaliana, UniProt Q9FH59 12-162); conditions: protein: recombinant; tags: GST; chain copies: 2; dsDNA, one strand shown
T9 sequence: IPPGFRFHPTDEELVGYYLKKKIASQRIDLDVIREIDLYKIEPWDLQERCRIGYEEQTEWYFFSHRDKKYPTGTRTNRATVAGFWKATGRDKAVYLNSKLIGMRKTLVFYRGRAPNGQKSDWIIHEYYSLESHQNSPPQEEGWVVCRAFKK
Procedure, shortened: as §1

GST-ANAC055(1-171) = biological target: T10, GST-ANAC055(1-171) (Arabidopsis thaliana, UniProt Q9LDY8 1-171); conditions: protein: recombinant; tags: GST; chain copies: 2; dsDNA, one strand shown
T10 sequence: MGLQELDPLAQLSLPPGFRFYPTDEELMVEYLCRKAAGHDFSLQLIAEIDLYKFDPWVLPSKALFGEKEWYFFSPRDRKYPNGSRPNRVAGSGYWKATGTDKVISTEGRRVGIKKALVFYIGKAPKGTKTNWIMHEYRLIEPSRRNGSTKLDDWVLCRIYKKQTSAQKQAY
Procedure, shortened: as §1

GST-NAP(1-166) = biological target: T11, GST-NAP(1-166) (Arabidopsis thaliana, UniProt O49255 1-166); conditions: protein: recombinant; tags: GST; chain copies: 2; dsDNA, one strand shown
T11 sequence: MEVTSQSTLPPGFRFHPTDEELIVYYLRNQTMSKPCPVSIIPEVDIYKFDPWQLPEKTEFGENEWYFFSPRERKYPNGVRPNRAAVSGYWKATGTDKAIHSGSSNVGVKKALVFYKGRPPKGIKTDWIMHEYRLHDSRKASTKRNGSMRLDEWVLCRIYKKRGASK
Procedure, shortened: as §1

Chain of GST-NTL6(1-168) (Q9SCK6 1-168): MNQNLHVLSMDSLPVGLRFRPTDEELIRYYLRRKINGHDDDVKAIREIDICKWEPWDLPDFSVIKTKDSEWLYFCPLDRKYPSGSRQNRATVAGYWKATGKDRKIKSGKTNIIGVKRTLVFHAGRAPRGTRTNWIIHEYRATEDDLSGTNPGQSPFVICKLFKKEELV
Chain of GST-WRKY1(266-371) (Q9SI37 266-371): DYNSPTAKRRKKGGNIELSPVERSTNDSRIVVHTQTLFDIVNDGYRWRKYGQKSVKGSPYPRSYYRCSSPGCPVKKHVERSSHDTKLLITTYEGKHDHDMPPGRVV

Row | Sequence | binding signal (GST-ANAC092(1-176)) [E-score] | binding signal (GST-NTL6(1-168)) [E-score] | binding signal (GST-ANAC019 NAC domain) [E-score] | binding signal (GST-ATAF1 NAC domain) [E-score] | binding signal [1] [E-score] | binding signal (GST-NST2(1-184)) [E-score] | binding signal (GST-NTL8 NAC domain) [E-score] | binding signal (GST-SND1(1-203)) [E-score] | binding signal (GST-VND7 NAC domain) [E-score] | binding signal (GST-WRKY1(266-371)) [E-score] | binding signal (GST-VND3 NAC domain) [E-score] | binding signal (GST-ANAC055(1-171)) [E-score] | binding signal (GST-NAP(1-166)) [E-score]
1 | CCCTCCCC | 0.299 | 0.353 | 0.226 | 0.121 | 0.308 | 0.169 | 0.336 | 0.405 | 0.198 | 0.0672 |  |  | 
2 | CAAGTCAG |  |  |  |  | 0.11 |  |  | 0.0706 |  | 0.417 | 0.0527 |  | 
3 | AAGTCATC |  | 0.233 |  |  | 0.213 | 0.089 | 0.0978 | 0.242 | 0.11 | 0.406 |  | 0.0818 | 0.0606
4 | CAGGGAAA | 0.141 | 0.0693 | 0.115 |  | 0.102 |  | 0.407 | 0.0967 |  |  | 0.0593 |  | 
5 | TCCGTCAA |  |  | 0.0961 |  |  |  |  | 0.063 |  | 0.412 | 0.105 |  | 
6 | GTTTCCTA | 0.118 | 0.0734 | 0.158 | 0.212 | 0.179 | 0.169 | 0.404 | 0.106 |  |  | 0.179 | 0.133 | 0.118
7 | CTTGACTA |  |  | 0.0925 | 0.142 |  | 0.0888 | 0.0949 | 0.0644 |  | 0.462 | 0.159 | 0.0781 | 
8 | GCTAAGTA |  | 0.429 |  |  |  |  |  | 0.121 |  |  | 0.0851 |  | 0.0551
9 | GTCAAAAA | 0.114 |  | 0.0995 | 0.154 | 0.0617 | 0.121 | 0.0654 | 0.216 | 0.0546 | 0.442 |  |  | 
10 | TGACTCAA |  | 0.118 |  | 0.0764 | 0.131 |  |  | 0.0975 |  | 0.419 | 0.113 |  | 
11 | GGCGTGTA | 0.4 |  | 0.198 | 0.163 | 0.439 | 0.14 |  | 0.142 |  |  | 0.118 | 0.109 | 0.13
12 | ATAAGGAA | 0.118 | 0.423 |  | 0.129 | 0.217 | 0.136 | 0.332 | 0.201 |  |  | 0.152 | 0.0899 | 
13 | TGAAGTCA |  | 0.229 |  |  | 0.133 | 0.0789 | 0.165 | 0.196 |  | 0.426 | 0.0873 |  | 
14 | ACCGTCAA |  |  | 0.156 |  | 0.117 |  |  | 0.148 |  | 0.41 | 0.126 |  | 0.092
15 | ACGCGACC | 0.283 |  | 0.0639 |  | 0.423 | 0.0828 |  | 0.367 | 0.0778 | 0.342 |  |  | 
16 | ACACTCCA | 0.398 |  | 0.0899 | 0.17 | 0.429 | 0.226 |  | 0.278 |  |  | 0.0605 | 0.15 | 
17 | CACGCGAC | 0.421 |  |  |  | 0.462 | 0.161 |  | 0.351 | 0.064 | 0.11 |  |  | 0.0736
18 | ACGTTATC | 0.384 |  |  | 0.17 | 0.431 | 0.299 |  | 0.423 |  |  | 0.208 | 0.0511 | 0.162
19 | TCACGCCA | 0.436 |  | 0.223 | 0.178 | 0.454 | 0.263 |  | 0.358 |  |  | 0.0902 | 0.156 | 0.0509

Source: PMC4081100, “A DNA-binding-site landscape and regulatory network analysis for NAC transcription factors in Arabidopsis thaliana”
